Experiments:
Test in all cases: PBM binding z-score (relative to random genomic background probes); higher = stronger binding; sequences stand for … in GC…GCGATTGACAGCGTAGAATGAAGG
[1] = tested on: RARb homodimer (NR concentration 270 nM)
Method in brief: (§1)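 Custom Agilent 4×180K protein-binding microarrays carried double-stranded probes. Their 34-nt variable regions held direct-repeat seeds, single-nucleotide variants, half-site ablations and random human genomic background sequences. Arrays were incubated 1 h with ligand-free nuclear receptor dimers in PBS pH 7.4, 2% milk, 0.02% Triton X-100, 1 mM DTT, 0.2 mg/mL BSA and 0.4 mg/ml salmon testes DNA. Antibodies against each partner (one per run) detected binding, and scanned fluorescence was regression-normalized. Binding z-scores use random background probes as reference.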

[2] = tested on: RARg:RXRa (NR concentration 270 nM, RXRa partner concentration 90 nM)
Method in brief: as §1

[3] = tested on: RARg homodimer (NR concentration 270 nM)
Method in brief: as §1

[4] = tested on: RXRa DBDmut IVT, anti-RXR (DBD mutation: RXRa K156A/R161A, NR concentration 90 nM)
Method in brief: as §1

[5] = tested on: RXRa homodimer (NR concentration 180 nM)
Method in brief: as §1

[6] = tested on: THRa:RXRa (NR concentration 90 nM, RXRa partner concentration 90 nM)
Method in brief: as §1

[7] = tested on: THRa homodimer (NR concentration 90 nM)
Method in brief: as §1

[8] = tested on: VDR homodimer (NR concentration 270 nM)
Method in brief: as §1

[9] = tested on: VDR:RXRa (NR concentration 270 nM, RXRa partner concentration 90 nM)
Method in brief: as §1

Sequence | PBM binding z-score [1] | PBM binding z-score [2] | PBM binding z-score [3] | PBM binding z-score [4] | PBM binding z-score [5] | PBM binding z-score [6] | PBM binding z-score [7] | PBM binding z-score [8] | PBM binding z-score [9]
AGACAAAGTTCAGGACGAGGTAACGTAAAGCACG | 3.04 | 4.75 | 4.73 | 2.87 | 2.9 | 3.86 | 1.51 | 2.08 | 
CGTCCAAGGTCAATGTTAGGTCAGTGAAAGCATT | 5.33 | 7.45 | 6.89 | 3.6 | 5.27 |  | 3.81 | 2.78 | 4.92
CTCGAAAGGTCGGTTGAGGTGACTATACGGATAA | 2.54 | 3.04 | 2.85 | 0.99 | 2.76 | 5.16 | 1.68 | 0.829 | 
ATATGTAGGTTAGGGACATTCAGAAAGTAGGGAA | 1.11 | 0.67 | 1.27 | 0.8 | 0.406 | 2.32 | 1.51 | 0.36 | 
ATATGTAGGTAAGGGTCATTCAGAAAGTAGGGAA | 3.55 | 4.21 | 3.2 | 2.15 | 4.88 | 3.01 | 1.15 | 3.13 | 
CAAAATAGGTCAAGGTCAAAGTCGGTTTGTGCCA | 5.46 | 6.53 | 7.1 | 2.89 | 6.48 | 4.48 | 3.55 | 3.72 | 
CCGAGTAGGATACGAGGGGGCATTCAGTGCGAAT | 1.17 | 1.37 | 0.779 | 0.527 | 0.919 | 1.97 | -0.158 | 2.57 | 
CGAGCTAGGTCACCAGGACAGTGAAGAGGTTGGA | 3.31 | 4.21 | 5.39 | 1.24 | 2.97 | 3.18 | 1.65 | 0.493 | 
ATATGTAGGTTAGGGTCATTCATAAAGTAGGGAA | 3.59 | 4.05 | 3 | 2.76 | 5.31 | 4.21 | 3.65 | 4.32 | 
ATGTGTAGGTTACATCCGGGTCATTCAGGCTATG | 3.32 | 3.75 | 2.19 | 0.811 | 2.95 | 3.94 | 2.75 | 3.1 | 
AGTAAAAGTTCACTAGGTAACGTAAGATTCAGCT | 3.39 | 4.08 | 4.93 | 4.22 | 3.39 | 1.8 | 0.341 | 3.76 | 
CGGACTAGGTCACCAGGACAGTGAAGAGGTTGGA | 3.18 | 4.13 | 5.61 | 1 | 3.39 | 3.14 | 2.14 | 0.337 | 
TTAACAAGGTGAAAGGTCGTTGATGCACGCCTTG | 2.51 | 4.28 | 2.1 | 0.328 | 6.17 | 3.51 | 0.757 | 1.24 | 
TCTAGTTGGTCAAAGGTCTCACACTCGAAATGCG | 1.83 | 1.78 | 1.17 | 1.14 | 1.98 | 0.831 | 0.738 | 0.545 | 
CGAACTAGGTCAACAGGACAGTGAAGAGGTTGGA | 3.39 | 4.36 | 5.29 | 1.54 | 3.09 | 2.81 | 0.737 | 0.504 | 
CGTCAAAGTTCACCTAAGGTAACGTAAAGCACGC | 4.45 | 5.95 | 6.36 | 4.67 | 5.09 |  | 3.11 | 4.19 | 4.82
CCTACTGGGCCAAAAAGGCCATTGATGCCGATAA | 0.855 | 0.216 | 0.242 | -0.537 | -0.173 | 0.0885 | -0.514 | -0.0566 | 
CGTGCAAGGTCAGAGAGGTCAGTGAATGCCGAGT | 5.37 | 6.33 | 7.25 | 3.07 | 5.82 | 4.31 | 2.54 | 5.99 | 
ATATGTAGGTTAGGGTCTTTCAGAAAGTAGGGAA | 0.963 | 0.711 | 0.651 | 0.741 | 0.743 | 1.51 | 1.22 | 0.739 | 
CAATCTAGGTCACAGAGGTCAAAGTCCGTGCGTA | 5.7 | 7.55 | 7.82 | 3.44 | 8.19 | 4.8 | 3.43 | 7.51 | 
AGTCAAAGTTCATCTAGGTAACGAAAGATATGCT | 3.88 | 5.82 | 6.19 | 4.79 |  | 3.24 | 0.383 | 5.04 | 4.81
GCATATAGGTAATTCAAGGTGAAAGTCCGATTGT | 0.847 | 0.546 | 0.26 | 0.583 | 0.756 |  | 1.67 | 0.292 | 
CCGAGTAGGTTACGTGGGGGCATTCAGTGCGAAT | 2.1 | 2.87 | 2.05 | 1.44 | 2.12 |  | 1.09 | 2.85 | 5.48
ACTAGTAGGTCAGCTGAGGTCACACACAATTCGG | 5.47 | 6.45 | 7.1 | 2.43 | 6.29 |  | 5.63 | 5.23 | 
CCGACTGGGTCAAAGGTTACCATACTCAGTACGA | 3.42 | 5.88 | 4.13 | 1.23 |  | 3.62 | 0.418 | 0.82 | 4.41
TTACCAAGGTCAGCTGAGGTCGTTGATCCAACTC | 4.61 | 5.52 | 6.14 | 2.79 | 4.69 |  | 3.51 | 4.14 | 
AGTCAAAATTCACTAGGTAACGTAAGATTCAGCT | 0.0175 | 0.434 | 0.425 | 0.24 |  | 0.806 | 0.608 | 0.272 | 0.0665
CAAACTAGGTCAAAGGTCAAAGCCGAGCCAACCA | 5.47 | 8.97 | 7.51 | 2.57 | 10.7 |  | 1.74 | 2.99 | 
ACTAGGTGGTCAGCTGAGGTCACACACAATTCGG | 4.47 | 4.04 | 4.46 | 0.949 | 4.06 |  | 5.08 | 2.8 | 
